According to PubChem BioAssay (Tox21):
Records with an inconclusive call do not appear. Values without a mark were called inactive. Active and inactive are the calls of the source. Calls follow the shape of the dose curve; as a rule, active = well fitted inhibition curve with a large enough effect in the repeat runs; inconclusive = weak or mixed curves; inactive = no such curve, though single readings can be large or run the other way.

What follows are compounds tested against Cytochrome P450 2C19 (Homo sapiens) (UniProt P33261) (assay: Cytochrome P450 Family 2 Subfamily C Member 19 (CYP2C19) small molecule antagonists: luciferase reporter qHTS assay (AID 1671197; also: nearly all actives have a fitted effect of over 65% in size)). Settings: P450-Glo CYP2C19 enzyme, luciferin luminescence, 1 h; series mostly up to 115 µM; activity change, negative = inhibition: at the top concentration.
Chain of Cytochrome P450 2C19 (Homo sapiens) (P33261 whole entry, looked up): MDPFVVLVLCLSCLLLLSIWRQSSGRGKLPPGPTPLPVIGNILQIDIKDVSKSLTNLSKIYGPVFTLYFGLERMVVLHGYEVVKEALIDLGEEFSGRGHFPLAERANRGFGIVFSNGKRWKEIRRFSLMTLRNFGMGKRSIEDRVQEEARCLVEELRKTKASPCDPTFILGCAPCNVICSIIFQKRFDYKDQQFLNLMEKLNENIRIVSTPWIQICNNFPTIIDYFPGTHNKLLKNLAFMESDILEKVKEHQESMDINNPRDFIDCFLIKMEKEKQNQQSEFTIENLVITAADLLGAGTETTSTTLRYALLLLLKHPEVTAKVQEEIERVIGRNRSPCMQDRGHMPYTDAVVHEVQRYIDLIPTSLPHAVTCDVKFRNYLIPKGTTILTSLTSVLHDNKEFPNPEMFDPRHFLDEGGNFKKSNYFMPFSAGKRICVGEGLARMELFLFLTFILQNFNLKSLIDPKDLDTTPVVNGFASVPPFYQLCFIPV
Outline: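 Compounds were tested on CYP2C19 activity via proluciferin conversion to luciferin. The 37C, 1 h reaction followed NADPH addition; detection reagent stopped it.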
% is scaled to controls: 0 for no effect and ±100 for the full control effect; potency is read from the fitted curve at half-maximal effect.

| SMILES | activity change, negative = inhibition | Potency |
| --- | --- | --- |
| CC(C)CCCC(=O)O | 24.6% | – |
| CC(N)CN (configuration not stated) | – | 60.5 µM (active) |
| CO[C@H]1C=CO[C@@]2(C)Oc3c(C)c(O)c4c(O)c(c5c(c4c3C2=O)=NC2(CCN(CC(C)C)CC2)N=5)NC(=O)/C(C)=C\C=C/[C@H](C)[C@H](O)[C@@H](C)[C@@H](O)[C@@H](C)[C@H](OC(C)=O)[C@@H]1C | – | 39.1 µM (active) |
| C=C(C)C(=O)OCCOC(=O)CC(C)=O | -11.7% | – |
| CC(Cl)C(Cl)Cl (configuration not stated) | – | 31.2 µM (active) |
| O=C(O)c1cccc(O)c1 | – | 40.2 µM (active) |
| O=C(CCCN1CCC(O)(c2ccc(Br)cc2)CC1)c1ccc(F)cc1 | -8.68% [at 52.9 µM] | – |
| CCOC(=O)c1ccccc1OC | – | 79.6 µM (active) |
| C[C@]12CCC(=O)C=C1C=C[C@@H]1[C@@H]2CC[C@@]2(C)[C@H]1CC[C@@]21CCC(=O)O1 | – | 1.1 µM (active) |
| COC(=O)CC(=O)C(C)(C)C | -13.9% | – |
| CCn1cc(C(=O)O)c(=O)c2cc(F)c(N3CCNCC3)nc21 | 2.53% [at 52.9 µM] | – |
| COc1ccc(C(=O)c2cccc(O)c2)c(OC)c1 | – | 3.55 µM (active) |
| CC1=C(/C=C/C(C)=C\C=C\C(C)=C\C(=O)O)C(C)(C)CCC1 | – | 35.6 µM (active) |
| CCCCC(CC)COC(=O)COc1ccc(Cl)cc1C (configuration not stated) | – | 8.94 µM (active) |
| Cc1cnc(C)c(C)n1 | -5.17% | – |
| CCCCC(=O)O[C@]1(C(=O)CO)CC[C@H]2[C@@H]3CCC4=CC(=O)CC[C@]4(C)[C@H]3[C@@H](O)C[C@@]21C | -17% [at 52.9 µM] | – |
| CC1C2CC(CC2C2CCCC(O)C2)C1(C)C (configuration not stated) | – | 35.6 µM (active) |
| O=Cc1c(Cl)cccc1Cl | 8.68% | – |
| C=CC(=O)NCOCC(C)C | 13.7% | – |
| Cc1c(C(=O)NN2CCCCC2)nn(-c2ccc(Cl)cc2Cl)c1-c1ccc(Cl)cc1 | 18% [at 52.9 µM] | – |

| SMILES | activity change, negative = inhibition | Potency |
| --- | --- | --- |
| CC(C)CCCCCCOC(=O)CCCCC(=O)OCCCCCCC(C)C | -2.82% | – |
| C/C=C(\C)C(=O)OCCC(C)CCC=C(C)C (configuration not stated) | – | 20 µM (active) |
| CC1(C)O[C@@H]2C[C@H]3[C@@H]4CCC5=CC(=O)C=C[C@]5(C)[C@H]4[C@@H](O)C[C@]3(C)[C@]2(C(=O)CO)O1 | 9.85% [at 52.9 µM] | – |
| CCOC(=O)N1CCC(n2c(=O)[nH]c3cc(Cl)ccc32)CC1 | – | 9.77 µM (active) |
| CC(=O)OCC(=O)[C@H]1CC[C@H]2[C@@H]3CCC4=CC(=O)CC[C@]4(C)[C@H]3CC[C@]12C | – | 9.77 µM (active) |
| CCC(=O)Oc1ccc(/C(CC)=C(\CC)c2ccc(OC(=O)CC)cc2)cc1 | -1.69% | – |
| CC(C)(C)CC(C)(C)c1ccc(OCCO)cc1 | – | 79.2 µM (active) |
| O=S1OCCO1 | 5.8% | – |
| C=CCCCCCCCCCCCCCCCC | 5.26% [at 10.5 µM] | – |
| CSc1ccc(Oc2ccc(S(N)(=O)=O)cc2CN(C)C)cc1C | – | 35.6 µM (active) |
| O=C(CCCCCCC(=O)Nc1ccccc1)NO | – | 7.76 µM (active) |
| Cc1occc1C(=O)Nc1ccc(C(=O)N2CCC(F)(F)/C(=C\C(=O)N3CCC(N4CCCCC4)CC3)c3ccccc32)cc1 | -7.76% [at 52.9 µM] | – |
| CCCCCCCC/C=C\CCCCCCCC(=O)OC(CO)CO | – | 71 µM (active) |
| C[Si](NC1CCCCC1)(NC1CCCCC1)NC1CCCCC1 | -14.3% | – |
| CCOC(=O)c1ccccc1C | 5.65% | – |
| CC(=O)Nc1ccc(N)cc1 | -21.1% | – |
| O=C1NCCN1 | – | 34.1 µM (active) |
| CC(CCO)CCc1ccccc1 (configuration not stated) | – | 7.96 µM (active) |
| CCCOC(=O)c1ccc(C(=O)OCCC)nc1 | – | 4.48 µM (active) |

These compounds were tested against Cytochrome P450 1A2 (Homo sapiens) (UniProt P05177) (assay: Cytochrome P450 Family 1 Subfamily A Member 2 (CYP1A2) small molecule antagonists: luciferase reporter qHTS assay (AID 1671199; also: nearly all actives have a fitted effect of over 50% in size)). Settings: P450-Glo CYP1A2 enzyme, luciferin luminescence, 1 h; series mostly up to 53 µM; activity change, negative = inhibition: at the top concentration.
Chain of Cytochrome P450 1A2 (Homo sapiens) (P05177 whole entry, looked up): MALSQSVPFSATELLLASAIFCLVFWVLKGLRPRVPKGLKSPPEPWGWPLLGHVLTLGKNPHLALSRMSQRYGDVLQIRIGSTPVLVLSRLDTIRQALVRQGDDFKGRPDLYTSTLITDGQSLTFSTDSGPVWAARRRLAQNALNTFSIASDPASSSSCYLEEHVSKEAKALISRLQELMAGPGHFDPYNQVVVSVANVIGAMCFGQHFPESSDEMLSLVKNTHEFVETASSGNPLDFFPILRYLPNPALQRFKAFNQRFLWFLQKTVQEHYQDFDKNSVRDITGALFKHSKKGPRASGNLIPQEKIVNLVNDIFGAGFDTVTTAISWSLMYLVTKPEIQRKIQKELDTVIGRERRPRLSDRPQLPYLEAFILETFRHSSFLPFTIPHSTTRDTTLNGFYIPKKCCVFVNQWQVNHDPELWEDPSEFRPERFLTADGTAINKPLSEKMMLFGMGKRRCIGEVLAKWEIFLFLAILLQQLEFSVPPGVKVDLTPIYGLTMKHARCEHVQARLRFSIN
Outline: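 P450-Glo CYP1A2, 1536-well qHTS: enzyme/proluciferin substrate + cpd (DMSO), 10 min RT; NADPH regen, 1 h RT; detection reagent, 20 min; luminescence, RLU.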

| SMILES | activity change, negative = inhibition | Potency |
| --- | --- | --- |
| CC(C)CCCC(=O)O | -24% [at 115 µM] | – |
| CC(N)CN (configuration not stated) | -26.4% [at 115 µM] | – |
| O=C(CCCN1CCC(O)(c2ccc(Br)cc2)CC1)c1ccc(F)cc1 | 10.2% | – |
| CCOC(=O)c1ccccc1OC | – | 35.6 µM (active) |
| C[C@]12CCC(=O)C=C1C=C[C@@H]1[C@@H]2CC[C@@]2(C)[C@H]1CC[C@@]21CCC(=O)O1 | -19.7% | – |
| CCn1cc(C(=O)O)c(=O)c2cc(F)c(N3CCNCC3)nc21 | 15.7% | – |
| CC1=C(/C=C/C(C)=C\C=C\C(C)=C\C(=O)O)C(C)(C)CCC1 | -20.9% [at 115 µM] | – |
| CCCCC(CC)COC(=O)COc1ccc(Cl)cc1C (configuration not stated) | – | 12.6 µM (active) |
| CCCCC(=O)O[C@]1(C(=O)CO)CC[C@H]2[C@@H]3CCC4=CC(=O)CC[C@]4(C)[C@H]3[C@@H](O)C[C@@]21C | 12.8% | – |
| Cc1c(C(=O)NN2CCCCC2)nn(-c2ccc(Cl)cc2Cl)c1-c1ccc(Cl)cc1 | 6.38% | – |
| CC(C)CCCCCCOC(=O)CCCCC(=O)OCCCCCCC(C)C | – | 35.6 µM (active) |
| CC1(C)O[C@@H]2C[C@H]3[C@@H]4CCC5=CC(=O)C=C[C@]5(C)[C@H]4[C@@H](O)C[C@]3(C)[C@]2(C(=O)CO)O1 | 1.73% | – |
| CC(=O)OCC(=O)[C@H]1CC[C@H]2[C@@H]3CCC4=CC(=O)CC[C@]4(C)[C@H]3CC[C@]12C | 0.625% | – |
| CCC(=O)Oc1ccc(/C(CC)=C(\CC)c2ccc(OC(=O)CC)cc2)cc1 | -13.4% [at 115 µM] | – |
| CC(C)(C)CC(C)(C)c1ccc(OCCO)cc1 | -0.425% [at 115 µM] | – |
| C=CCCCCCCCCCCCCCCCC | -11.2% [at 10.5 µM] | – |
| CSc1ccc(Oc2ccc(S(N)(=O)=O)cc2CN(C)C)cc1C | – | 63.3 µM (active) |
| O=C(CCCCCCC(=O)Nc1ccccc1)NO | – | 12.9 µM (active) |
| Cc1occc1C(=O)Nc1ccc(C(=O)N2CCC(F)(F)/C(=C\C(=O)N3CCC(N4CCCCC4)CC3)c3ccccc32)cc1 | – | 9.9 µM (active) |
| CCCCCCCC/C=C\CCCCCCCC(=O)OC(CO)CO | – | 71 µM (active) |
| CC(=O)Nc1ccc(N)cc1 | – | 40.5 µM (active) |
| CC(CCO)CCc1ccccc1 (configuration not stated) | – | 22.4 µM (active) |
| CCCOC(=O)c1ccc(C(=O)OCCC)nc1 | – | 11.2 µM (active) |
